In the library only some 28% were active in any assay of this set; here they are far more common.
CYP2C19 inh – inhibitors of human CYP2C19 | inhibition, % at 5 µM | CYP2C19 Supersomes, luciferin-H EGE luminescence, 30 min | 96,000 tested, 21% active;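 active = CYP2C19 inhibition above a set limit at 5 µM in the primary screen, cut at about 50% in these data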;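 note: plate controls were negative control wells for no effect and 2.5 mM tranylcypromine positive control for full effect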
CYP2C19 activ – increases human CYP2C19 enzyme activity; recombinant CYP2C19, luciferin-H EGE luminescence; stronger effect = higher value; 0 = fully inhibited enzyme, 1 = untreated enzyme; 96,000 tested, under 10 active; P33261; activation factor at 5 µM;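 active = activation factor of at least 2 at 5 µM in the primary screen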;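 note: 0 = wells with 2.5 mM tranylcypromine and 1 = vehicle-only wells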
D1 allo mod – allosterically modulates the human D1 dopamine receptor; B-score at 10 µM; AID 641; P21728; 58,000 tested, 5.9% active; HEK293 D1, CRE-luciferase, dopamine EC30 potentiation; actives deviate in either direction;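 active = luminescence count or its row- and column-corrected plate score outside the 99.7% band of the plate's sample wells, on either side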
CYP2C9 inh – inhibitors of human CYP2C9; P11712; CYP2C9 Supersomes, luciferin-H conversion, luminescence; inhibition, % at 5 µM; 96,000 tested, 20% active; AID 777;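 active = blocking of liver enzyme CYP2C9 beyond about 50% at 5 µM, limit read from the data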
Target sequence (P11712 whole entry, looked up): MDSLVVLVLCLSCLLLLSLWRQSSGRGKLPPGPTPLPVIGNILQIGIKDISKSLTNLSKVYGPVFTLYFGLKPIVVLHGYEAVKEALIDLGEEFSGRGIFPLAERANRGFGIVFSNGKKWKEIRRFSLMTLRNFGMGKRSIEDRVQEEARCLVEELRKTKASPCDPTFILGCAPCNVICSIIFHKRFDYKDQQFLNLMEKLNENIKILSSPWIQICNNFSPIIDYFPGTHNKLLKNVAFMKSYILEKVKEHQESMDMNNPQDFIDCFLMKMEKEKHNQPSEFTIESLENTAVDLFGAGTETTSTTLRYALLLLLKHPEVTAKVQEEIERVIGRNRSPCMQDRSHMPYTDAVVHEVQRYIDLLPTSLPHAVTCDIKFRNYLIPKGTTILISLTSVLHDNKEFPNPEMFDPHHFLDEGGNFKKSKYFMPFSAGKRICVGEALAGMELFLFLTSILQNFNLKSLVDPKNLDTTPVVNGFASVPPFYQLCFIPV
hDAT+cocaine – human DAT dopamine uptake with cocaine, either direction; Q01959; LLC-PK1 hDAT cells, [14C]-dopamine uptake with cocaine IC80; actives deviate in either direction; B-score at 10 µM; 110,000 tested, 1.3% active;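 active = Z score or B-score, a plate-position-corrected score, falls beyond the plate's 99.7% confidence bounds, in either direction; inactive = both scores lie inside the 99.7% bounds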;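 note: scored against the spread of the other compound wells on the same plate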
CYP2C9 act – increases human cytochrome P450 2C9 activity; 96,000 tested, 1.4% active; activation factor at 5 µM; recombinant CYP2C9, luciferin-H conversion, luminescence; stronger effect = higher value; factor 1 = untreated enzyme, 0 = blocked;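 active = activation factor of 2 or more for CYP2C9 at a 5 µM dose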;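 note: 0 = sulfaphenazole-blocked wells and 1 = vehicle-only wells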
* hit, by the source's call; · = no result shown.

SMILES	CYP2C19 inh	CYP2C19 activ	D1 allo mod	CYP2C9 inh	hDAT+cocaine	CYP2C9 act
CC(C)Oc1ccc(N2CC(C(=O)OCC(=O)NCc3ccccc3)CC2=O)cc1 (stereo not drawn)	-9	1.1	·	15	-0.13	0.9
Cc1nn(C)c(C)c1NC(=O)CSc1nc(Cc2ccccc2)nc2c1cnn2-c1ccccc1	·	·	1.9	·	-0.68	·
COc1ccc(NC(=O)C2CCN(S(=O)(=O)c3cccc4cccnc34)CC2)cc1	9	0.9	0.029	-53	0.42	1.5
Cc1cc(Nc2ccc(Cl)cc2)n(-c2ccccc2)n1	59*	0.4	·	70*	0.0019	0.3
Cc1cc(C(=O)OCC(=O)c2c(N)n(C)c(=O)n(C)c2=O)c(C)n1-c1ccccc1	14	0.9	1.2	36	-0.2	0.6
COc1cccc(S(=O)(=O)N2CCOCC2)c1	42	0.6	·	-17	0.12	1.2
CCNC(=S)NNC(=O)c1csc2c1CCC(C)C2 (stereo not drawn)	41	0.6	·	-22	-0.36	1.2
O=c1cc(N2CCOCC2)[nH]c(=O)n1-c1ccc(Br)cc1	-3	1	0.16	-3	-0.56	1
O=C(OCC(=O)N1CCN(C(=O)c2ccco2)CC1)c1cc(-c2ccco2)nc2ccccc12	13	0.9	·	28	0.54	0.7
COc1ccccc1CNC(=O)c1cccc(N(C)C)c1	32	0.7	·	-132	0.95	2.3*
O=C(c1cc(-c2ccncc2)nc2ccccc12)N1CCN(c2ccc(N3CCOCC3)nn2)CC1	38	0.6	-0.087	68*	-1.3	0.3
CCn1c(SCC(=O)NC2CCCc3ccccc32)nnc1-c1cccs1 (stereo not drawn)	19	0.8	·	43	1.5	0.6
c1ccc(-c2nc(NCc3cccnc3)c3ccccc3n2)cc1	28	0.7	·	65*	0.32	0.4
O=C1c2ccccc2C(=O)N1CSc1ncccn1	61*	0.4	-0.67	-65	-2.9	1.7
Cc1ccc(OCCCCn2ccnc2)c(Cl)c1	100*	0	0.23	98*	-0.24	0
Cc1ccc(CNC(=O)C2CCCN(Cc3cnn(-c4ccccc4)c3-n3cccc3)C2)cc1 (stereo not drawn)	20	0.8	·	44	0.22	0.6
CCC(=O)N1N=C(c2ccc(NS(C)(=O)=O)cc2)CC1c1ccc(C)cc1 (stereo not drawn)	29	0.7	·	42	0.25	0.6
CC(=O)c1cc2c(cc1NC(=O)CN1CCCCC1C)OCO2 (stereo not drawn)	42	0.6	-0.22	7	-0.0067	0.9
COC(=O)c1cc(OC)c(OC)cc1NC(=O)c1ccc(C)cc1	42	0.6	·	51*	1.8	0.5
COC(=O)c1ccc(C2=NOC(C)(c3sc(-c4ccc(Cl)cc4)nc3C)C2)cc1 (stereo not drawn)	·	·	·	·	0.44	·
CN(CC(=O)Nc1ccncc1)S(=O)(=O)c1ccc(Br)cc1	100*	0	·	77*	-0.27	0.2
CCC(=O)N1CCc2cc(S(=O)(=O)NCCCN(CC)Cc3ccccc3)ccc21	6	0.9	-0.26	4	1.8	1
CCCCOC(=O)CCn1[nH]c(=O)c2ccccc2c1=O	84*	0.2	0.02	92*	-0.47	0.1
CCOC(=O)N1CCN(c2ccc(C(=O)c3cccc(F)c3)cc2)CC1	67*	0.3	-0.34	82*	0.2	0.2
COC(=O)CSc1nnc(CNc2ccc(OC)cc2)n1C	58*	0.4	-0.61	-4	1.2	1
SMILES	CYP2C19 inh	CYP2C19 activ	D1 allo mod	CYP2C9 inh	hDAT+cocaine	CYP2C9 act
O=c1nc(NCc2ccccc2Cl)cn[nH]1	-3	1	·	-12	-0.083	1.1
CCOc1ccc(N2C(=O)CC(N)C2=O)cc1 (stereo not drawn)	·	·	0.31	·	-0.61	·
Cc1noc(C)c1COC(=O)c1ccc(S(=O)(=O)NCc2ccco2)cc1	72*	0.3	-0.4	100*	1.3	0
CCOC(=O)C1CCN(Cc2oc(CO)cc(=O)c2O)CC1	14	0.9	·	5	·	1
CS(=O)(=O)N(Cc1ccccc1)c1ccc(C(=O)NCc2cccnc2)cc1	91*	0.1	·	91*	-0.035	0.1
CCOc1ccc(NC(=O)c2ccc(F)cc2F)cc1	·	·	·	·	-0.35	·
O=C(COc1ccc(S(=O)(=O)NC2CCCCC2)cc1)N1CCN(c2cccc(Cl)c2)CC1	-14	1.1	·	32	0.23	0.7
O=S(=O)(c1cnccc1N1CCN(/N=C/c2ccccc2)CC1)N1CCCCC1	7	0.9	·	23	0.087	0.8
CC1C(O)=C(c2nc3ccccc3[nH]2)C(=N)N1c1ccccc1 (stereo not drawn)	9	0.9	-2.8	2	0.058	1
CCOC(=O)N1CCC(NC(=O)CSCc2cnn(-c3ccccc3)c2-n2cccc2)CC1	57*	0.4	-0.9	51*	3.2*	0.5
N#Cc1cc(-c2ccccc2)cnc1Cl	11	0.9	·	-1	-0.36	1
O=C(NC1CCCC1)C(c1ccccc1F)N(C(=O)c1ccco1)C1CCCC1 (stereo not drawn)	25	0.7	-0.85	51*	-0.18	0.5
CCOC(=O)c1cc2sccc2n1CC(=O)c1ccc2c(c1)OCCO2	93*	0.1	-0.73	96*	0.41	0
O=S(=O)(c1ccc(Cl)c(F)c1)N1CCC(c2nc(-c3ccncc3)no2)CC1	33	0.7	-0.16	46	0.19	0.5
CCN(CC)c1cc(C)c2cc(NC(=O)CNC(C)=O)ccc2n1	-2	1	-0.97	14	0.22	0.9
Cc1ccc(S(=O)(=O)N2CCC(C(=O)NCCCN3CCCCCC3)CC2)cc1	7	0.9	-0.06	9	-0.15	0.9
O=C(O)c1ccc(-c2noc(-c3cccc(F)c3)n2)cc1	·	·	·	·	2.1	·
CC(C)n1c(NCCc2ccccc2)nc2c1c(=O)n(C)c(=O)n2C	·	·	·	·	1	·
Cc1ccccc1OCC(=O)N(Cc1ccc(N(C)C)cc1)C1CCS(=O)(=O)C1 (stereo not drawn)	22	0.8	0.04	13	0.67	0.9
CCCC(C)n1[nH]c(=O)cc1N (stereo not drawn)	·	·	·	·	-2.8*	·
Cc1nn(Cc2cccc(C(=O)N3N=C(C(F)F)CC3(O)C(F)F)c2)c(C)c1[N+](=O)[O-] (stereo not drawn)	78*	0.2	·	85*	0.51	0.1
COc1cccc(C(=O)Oc2c(CN3CCOCC3)cc(Cl)c3cccnc23)c1	63*	0.4	·	91*	2	0.1
Cc1cccc(N2CCN(C(=O)Cc3c(C(=O)O)[nH]c4ccc(Cl)cc34)CC2)c1C	43	0.6	0.69	87*	1.3	0.1
CC1CCN(CCCNC(=O)c2cc3sccc3n2C)CC1	-14	1.1	-0.043	-2	-2	1
O=C(COC(=O)c1ccncc1)Nc1cc(Cl)c(Cl)cc1Cl	98*	0	·	88*	·	0.1
CN1C(=O)c2oc3ccc(Br)cc3c(=O)c2C1c1ccncc1 (stereo not drawn)	18	0.8	0.49	44	·	0.6
Cc1nc2c(Br)cc(Br)cc2cc1O	29	0.7	·	62*	-0.55	0.4
